Common to all, as to test: NCI-60 one-dose screen, 48 h (100 = growth as untreated, 0 = no growth, -100 = all killed)
What all share (details): 10 µM unless noted

Test [1] relates to NCI-H23 lung.
Test [2] deals with NCI-H226 lung.
The subject of test [3] is NCI-H322M lung.
Test [4] deals with HOP-62 NSCLC.
Test [5] deals with NCI-H460 lung.
In test [6] the test system is HOP-92 NSCLC.
The subject of test [7] is NCI-H522 lung.
Test [8] concerns A549/ATCC NSCLC.
For test [9], the system named is 786-0 renal.
Test [10] relates to COLO 205 colon.
In test [11] the test system is DU-145 prostate.
Test [12] concerns K-562 leukemia.
The subject of test [13] is MALME-3M melanoma.
Test [14] deals with MDA-MB-231 breast.
In test [15] the test system is RXF 393 renal.
In test [16] the test system is SF-268 CNS.
In test [17] the test system is SF-295 CNS.
For test [18], the system named is SF-539 CNS.
For test [19], the system named is UACC-257 melanoma.
Test [20] has as its system M14 melanoma.

Molecules are shown by their SMILES. Compounds without any hit were thinned out: in the full panel of roughly 83,000, 20% have a hit.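 Method: cells in 96-well plates; compound added at one concentration; 48 h incubation; percent growth measured; values under 10 scored active.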 A number with no mark means an inactive call. The source made the active and inactive calls.

Experimental findings from PubChem BioAssay (NCI) are described below.

Turning to `O=S(=O)(Nc1cc(Sc2nc3ccccc3s2)c(O)c2ccccc12)c1ccc2ccccc2c1`, the growth in test [1] was 76.3%; in test [2], 94.1%; in test [3], 94.9%; in [4] it was 102%; in [5], 99.7%; in [6] it was 109%. The growth in test [7] was 83%; in [8], 99.9%; in test [9], 111%; in [10] it was 101%; in test [11], 101%; in test [12], -35.7% (active). Also, the growth in [13] was 102%; in test [14], 71.1%; in test [15] it was 104%; in test [16], 95.4%; in test [17], 87.7%; in [18], 106%. Besides, the growth in test [19] is 99.8%; in test [20] it was 109%.
In the case of `COc1ccc(CNc2ccc3nc(NC(=O)CN4CCCCCC4)sc3c2)cc1`, the growth in test [1] is 71.1%; in test [2] it was 80%; in [3] it was 106%; in [4], 113%; in [5] it was 94.9%; in test [6], 77.6%. Further, the growth in test [7] was 70.3%; in test [8], 80.5%; in [9], 104%; in test [10], 82.4%; in test [11] it was 99.2%; in [12], 44.6%. The growth in test [13] was 96.3%; in test [14] it was 77.7%; in [15], 97%; in test [16], 108%; in [17], 83.8%; in test [18], 102%. The figures for the growth in test [19] and in test [20] were 86% and 85.9%, respectively.
For the molecule `CC(=O)N1N=C(c2ccc(Nc3nc(Nc4ccc(F)cc4)nc(Nc4ccc(F)cc4)n3)cc2)CC1c1ccc(N(C)C)cc1` (stereo not given), the growth was 52.2% in test [1]; 74.6% in test [2]; 84% in test [3]; 54.5% in test [4]; 54.3% in test [5]; 35.3% in [6]. Further, the growth in [7] is 46%; in test [8], 39.3%; in test [9], 58.5%; in [10] it was 46.6%; in [11], 78.2%; in test [12], 16.8%. Also, the growth in [13] is 42.1%; in test [14] it was 70%; in test [15], 9.66% (active); in [16], 74.4%; in test [17], 18.2%; in test [18] it was 65.5%. Moreover, the growth in test [19] was 74.2%; in [20], 40.2%.
`Cn1cc(-c2csc(-c3cn(CCCN4CCOCC4)c4ccc(F)cc34)n2)c2cccnc21`: the growth is 63.7% in test [1]; 51.9% in [2]; 79% in test [3]; 71.7% in [4]; 41% in test [5]; 40.8% in test [6]. In addition, the growth in test [7] is 49.5%; in [8], 66.1%; in test [9], 57.4%; in test [10], 51.3%; in test [11] it was 80.3%; in test [12] it was 0.484% (active). The growth in test [13] was 87.4%; in test [14] it was 25.1%; in test [15] it was 36.1%; in [16], 66.6%; in test [17], 11.2%; in [18] it was 57.6%. Moreover, the growth is 78.5% in test [19] and 46.2% in test [20].
With `COc1ccc(-c2cn(Cc3cc4ccccc4s3)nn2)cc1OCCN1CCCCC1`, the growth in [1] was 78.3%; in [2] it was 95.6%; in test [3], 94.2%; in test [4], 84%; in test [5], 90%; in test [6], 50%. For the same molecule, the growth in [7] is 91.7%; in [8], 80.2%; in test [9], 69.1%; in [10], 60.7%; in [11], 85.7%; in [12] it was 16.3%. Also, the growth is 5.75% (active) in [13]; 45.9% in test [14]; 44.2% in test [15]; 70.8% in test [16]; 70.6% in [17]; 79.7% in [18]. For the same molecule, the growth in test [19] was 41.1%; in test [20], -29.4% (active).
Take `CC(=O)O[C@H]1CC[C@]2(C)[C@H]3CC=C4[C@@H]5CC(C)(C)CC[C@]5(C(=O)N5CCN(CCC#N)CC5)CC[C@@]4(C)[C@]3(C)CC[C@H]2C1(C)C`: the growth in [1] is 45.3%; in test [2], 48.9%; in test [3] it was 53.3%; in test [4], 41.2%; in [5] it was -1.52% (active); in [6] it was 56.7%. Further, the growth is 38.9% in [7]; 25.6% in [8]; 47.4% in [9]; 21.1% in [10]; 57.8% in [11]; 10% in test [12]. Also, the growth is 26% in test [13]; 48.5% in test [14]; 74.3% in [15]; 51.8% in [16]; 65.5% in [17]; 16.7% in [18]. The growth was 18.1% in test [19] and 35.7% in test [20].
Regarding `COc1cc(-c2ccc(-c3ccc(C(=N)N)cc3)s2)cc(OC)c1OC`, the growth in [1] was 84.4%; in test [2], 82.5%; in test [3], 73.2%; in test [4] it was 59.1%; in test [5] it was 37.1%; in test [6], 43.4%. For the same molecule, the growth in [7] is 62.4%; in test [8] it was 75.4%; in test [9], 69.4%; in test [10] it was -41.8% (active); in [11], 63.6%; in test [12], 1.05% (active). The growth in test [13] was 32.7%; in test [14], 53.2%; in test [15] it was 80.9%; in test [16], 65.1%; in test [17], 46.2%; in [18] it was 47.1%. In addition, the growth in test [19] was 63.5%; in test [20], 47.9%.
Regarding `O=c1oc2c(cnc3ccccc32)cc1-c1cccc(Cl)c1`, the growth was 101% in [1]; 96.2% in test [2]; 104% in [3]; 113% in test [4]; 106% in test [5]; 81.7% in test [6]. Further, the growth in test [7] is 101%; in [8], 104%; in test [9], 106%; in [10], 118%; in test [11] it was 108%; in test [12] it was 89%. In addition, the growth was 103% in [13]; 97.6% in [14]; 112% in test [15]; 98.8% in test [16]; 101% in [17]; 95.2% in test [18]. Further, the growth in [19] was 101%; in test [20], 112%.
